From PubChem BioAssay
HttQ103 aggreg: inhibitors of mutant huntingtin aggregate formation in PC12 cells; PC12 HttQ103-GFP aggregates, Acumen cytometry, 40 h; Potency, µM (top dose mostly 46.1 µM), without a hit: top-dose activity change, negative = inhibition, actives largely listed as inhibitors; 1.1% of 220,000 active; note: potency is the fitted concentration of half-maximal effect; % is set by controls: 0 for no effect and ±100 for the full control effect; nearly all actives have a fitted effect of over 60% in size
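Multiplexed with ATP-based cell death, this channel scores GFP aggregates in PC12 cells expressing inducible HTTex1-Q103-GFP. Induction used 100 nM tebufenozide; compounds were tested in concentration series.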
ALDH1A1 inh: inhibitors of human aldehyde dehydrogenase 1A1; Purified ALDH1A1, NADH fluorescence, propionaldehyde substrate; Potency, µM (highest dose often 75.3 µM), for the others: top-dose activity, negative = inhibition, usual class: inhibitors; 7.3% of 220,000 active; AID 1030; active = well fitted inhibition curve with a large enough effect, not every such curve was filed as active; inconclusive = small, poorly fitted or top-dose-only effect, or another doubt; inactive = no such curve, though single readings can be large or run the other way;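 note: potency is the fitted concentration of half-maximal effect; plate controls were no enzyme wells and a reference inhibitor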
Target sequence (P00352 whole entry, looked up): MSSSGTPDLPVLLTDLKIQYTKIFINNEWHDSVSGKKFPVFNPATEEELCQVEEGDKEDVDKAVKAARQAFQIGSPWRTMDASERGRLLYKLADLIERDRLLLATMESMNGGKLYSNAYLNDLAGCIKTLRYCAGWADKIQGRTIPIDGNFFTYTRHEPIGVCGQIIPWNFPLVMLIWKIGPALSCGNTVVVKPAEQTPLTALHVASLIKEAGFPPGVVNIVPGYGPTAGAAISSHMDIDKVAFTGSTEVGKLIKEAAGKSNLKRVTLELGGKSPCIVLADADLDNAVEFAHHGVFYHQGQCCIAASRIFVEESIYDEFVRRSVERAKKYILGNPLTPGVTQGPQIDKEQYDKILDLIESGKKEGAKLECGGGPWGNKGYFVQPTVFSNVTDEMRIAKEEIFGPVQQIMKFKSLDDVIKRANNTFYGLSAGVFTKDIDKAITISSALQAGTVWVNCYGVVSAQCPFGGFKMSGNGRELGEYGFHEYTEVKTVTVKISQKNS
HPGD block: HPGD (human) dehydrogenase inhibition. P15428. purified HPGD, NADH fluorescence kinetic, PGE2 substrate. Potency, µM, inactives show at the top dose activity change, negative = inhibition, hits mostly inhibitors. 4.3% of 150,000 active. AID 894; active = well fitted inhibition curve with a large enough effect, not every such curve was filed as active; inconclusive = small, poorly fitted or top-dose-only effect, or another doubt; inactive = no such curve, though single readings can be large or run the other way; note: potency is the fitted concentration of half-maximal effect; % is set by controls: 0 for no effect and ±100 for the full control effect
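NADH formation kinetics: reaction with 30 uM PGE2 and 1 mM NAD+ (final), 20 nM enzyme, Tris-HCl pH 8 with Tween 20, after 15 min compound preincubation at room temperature. Fluorescence change, last versus first of five reads.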
CBFb-RUNX1 inh: CBF-beta/RUNX1 interaction disruption; Q01196+Q13951; AlphaScreen CBFb-His/RUNX1-biotin binding, biochemical; Potency, µM (titrated, usually from 59.8 µM), for the others: top-dose activity, negative = inhibition, usual class: inhibitors; 230,000 tested, under 10 active; AID 1477; note: % of control where 0% means no effect
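AlphaScreen proximity signal reports loss of binding between His-tagged CBF-beta and biotin-labelled RUNX1, each at 30 nM. Proteins are pre-associated for 20 minutes, compounds added for 15 minutes, then beads for 90 minutes, all at ambient temperature.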
PNC inhibitor: inhibitors of perinucleolar compartment assembly | PC3M PTB-GFP, PNC prevalence imaging, 16 h; hits give low values | 3.1% of 140,000 active | activity change (PNC), negative = inhibition, % at 10 µM;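 active = readout at or below -70, meaning at least 70% loss of cells showing the perinucleolar compartment, a nuclear body marking cancer cells; inconclusive = readout between -30 and a set limit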;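 note: plate controls were DMSO wells for no effect and camptothecin positive control wells for full effect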
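Compounds are pinned in duplicate onto adhered PC3M cells stably expressing GFP-tagged PTB and incubated 16 h at 37 C. Cells are then fixed, nuclei stained with Hoechst, and PNC-positive cells counted.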
HTT cytoprotect: cytoprotection in Huntington HTT-Q103 PC12 cell model | PC12 HTT-Q103 induced, cytoprotection, ATP luminescence, 40 h | Potency, µM (titrated, usually from 56.4 µM), for the others: cytoprotection (ATP increase), most hits filed as activators | 0.14% of 230,000 active | AID 1471; note: potency is the fitted concentration of half-maximal effect; % of control where 0% means no effect; nearly all actives have a fitted effect of over 45% in size
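PC12 cells with ecdysone-inducible HTT exon 1 Q103-GFP, induced with 100 nM tebufenozide and co-treated with library compounds in a dose series (1536-well, 1500 cells/well). Cytoprotection read as ATP content by ATPlite luminescence.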
* hit, by the source's call; ? = inconclusive; nt = no result shown; [ ] = dose if it differs, or a comment. In the library only some 11% were active in any assay of this set; here they are far more common. Unless noted, calls come from the whole dose curve; as a rule, active = well fitted curve in the direction sought with a large enough effect; inconclusive = small, poorly fitted or top-dose-only effect, or another doubt; inactive = no such curve, though single readings can be large; an effect the other way counts as inactive or inconclusive.

SMILES	HttQ103 aggreg	ALDH1A1 inh	HPGD block	CBFb-RUNX1 inh	PNC inhibitor	HTT cytoprotect
CCCCC#Cc1ccccc1CC(=O)Nc1ccccc1	0%	-2%	-7%	-4%[2.36 µM]	-119*	1%
CCOc1ccccc1NC(=O)CCCn1cc([N+](=O)[O-])cn1	-7%	?	nt	-4%	nt	-40%
O=C(CN1C(=O)C2C3CCC(C3)C2C1=O)OCC(=O)c1cccc([N+](=O)[O-])c1 (stereo not drawn)	-3%	-15%	-10%	8%	68	34%[10 µM]
C=CCNC(=O)CNS(=O)(=O)c1ccc(F)cc1	15%	?	32µM*	-3%	53	16%[1.9 µM]
Cc1[nH]n(-c2ccccc2)c(=O)c1C(c1ccccc1C(=O)O)c1c(C)[nH]n(-c2ccccc2)c1=O	16%	-10%	-2%	-3%	-8	nt
Cc1ccc(C(=O)COC(=O)c2ccc3c(c2)C(=O)N(c2cccc4ncccc24)C3=O)cc1	20µM*	8%	-10%	?	19	28%[10 µM]
COC(=O)C1=C(C)Nc2nnnn2C1c1ccccc1Cl (stereo not drawn)	7%	2.5µM*	-9%	-12%	?	6%[10 µM]
Nc1nc(Nc2ccccc2)nc2c1ncn2[C@@H]1O[C@@H](CO)[C@H](O)[C@@H]1O	nt	nt	nt	nt	nt	-10%[1.9 µM]
CC(=O)c1ccc(-c2c(C)cc3oc(=O)cc(-c4ccccc4)c3c2C)cc1	nt	-15%	?	10%[89.1 µM]	nt	-155%
C/C(CC(=O)Nc1ccc(Cl)cc1Cl)=N\NC(N)=S	-15%	?	-13%	-14%	?	-10%
C/C(CC(=O)NC1CCCC1)=N\NC(=O)Cc1cccs1	5%	4%	-1%	-3%	-22	-14%
Cc1ccc(NC(=O)/C(Cl)=C/c2ccccc2)cc1C	-1%	2%	-11%	19%	-18	11%[10 µM]
CCCCNc1ccc(S(N)(=O)=O)cc1[N+](=O)[O-]	-10%	14%	-4%	-14%	-113*	13%[10 µM]
O=C(COC(=O)COc1ccc(Br)cc1)NCCC1=CCCCC1	-22%	?	-12%	12%	-29	10%[10 µM]
O=C(CSc1nnnn1-c1ccccc1)CSc1nnnn1-c1ccccc1	-3%	3.2µM*	-16%	-5%	10	4%[10 µM]
CCOC(=O)C1CCN(c2c(NCc3ccc(C(=O)NCCOC)cc3)c(=O)c2=O)CC1	5%	-12%	3.5µM*	4%	4	-2%
CCCCNC(=O)c1ccc(CNc2c(N3CCC(C(=O)OCC)CC3)c(=O)c2=O)cc1	-6%	?	3.5µM*	-3%	?	27%[10 µM]
O=C(c1cccs1)N1CCN(Cc2nc3ccccc3c(=O)[nH]2)CC1	-1%	?	-1%	7%	-15	4%
CC(=O)OCC(=O)[C@@]1(O)CCC2C3CC[C@H]4CC(O)CC[C@@]4(C)C3C(=O)C[C@]21C (stereo partly drawn)	nt	10%	-3%	nt	nt	nt
COc1ccc(/C=C(/C(=O)c2ccc(Cl)cc2Cl)n2cncn2)cc1	?	8.9µM*	-11%	1%	8	-17%
O=C1CC(C(=O)N(c2ccc(F)cc2)C(C(=O)NC2CCCC2)c2ccccn2)CS1 (stereo not drawn)	3%	13%	-6%	5%	-12	?
COc1ccc(NC(=O)N2CCc3nc(COc4ccccc4)c4c(c3C2)CO[C@@H](C)C4)cc1	nt	22%[13.5 µM]	-5%	-3%[13.1 µM]	nt	-7%[10 µM]
O=C(CN1CCOc2ccccc21)NCc1ccco1	13%	11µM*	-27%	-1%	-106*	-3%
CC(C)C[C@H](NC(=O)[C@@H]1CCC(=O)N1)C(=O)N[C@@H](Cc1ccc(O)cc1)C(=O)N[C@@H](CCC(=O)O)C(=O)N[C@@H](CC(N)=O)C(=O)N[C@@H](CCCCN)C(=O)N1CCC[C@H]1C(=O)N[C@@H](CCCN=C(N)N)C(=O)N[C@@H](CCCN=C(N)N)C(=O)N1CCC[C@H]1C(=O)N[C@@H](Cc1ccc(O)cc1)C(=O)O	nt	nt	nt	5%	nt	nt
O=C(Nc1ccccc1C(F)(F)F)c1cc(-c2ccccc2O)on1	-10%	-3%	-16%	0%	-100*	-12%[10 µM]
O=c1[nH]c(SCc2c(Cl)c(Cl)c(Cl)c(Cl)c2Cl)nc(=S)[nH]1	nt	-4%[13.5 µM]	4µM*	nt	nt	-11%[10 µM]
